Experimental data: PubChem BioAssay AID526 (National Center for Advancing Translational Sciences (NCATS), 2006)
Fewer than 10 of roughly 67,000 compounds were called active. Calls come from the whole dose curve; as a rule, active = well fitted activation curve with a large enough effect (not every such curve was filed as active); inconclusive = small, poorly fitted or top-dose-only effect, or another doubt; inactive = no such curve, though single readings can be large or run the other way. These entries were drawn from the full list.

test: Ubiquitin-GFP Assay; details: Ubiquitin-GFP reporter cells, proteasome inhibition, GFP fluorescence, untreated = 0%, 10 µM MG-132 = 100%; series mostly up to 45.9 µM
Source text: NIH Chemical Genomics Center [NCGC]
NIH Molecular Libraries Screening Centers Network [MLSCN]
The ubiquitin-proteasome pathway is present within all eukaryotic cells and plays roles in normal cellular functions and disease-related dysfunction. Proteins are tagged with a poly-ubiquitin chain that targets them for the proteasome, a multimeric protease, that degrades the protein into peptides and free ubiquitin. The proteasome has a key role in regulating cell cycle and growth and is known to control the levels of cyclins and CDK inhibitors as well as tumor suppressor proteins. Additionally, the activation of NF- B is controlled by ubiquitin-labeling and degradation of the inhibitory protein I B . […] With this in mind, proteasome inhibitors such as MG-132 and PS-341 have been used to inhibit tumor cell growth.
A cellular assay for ubiquitin-proteasome function was used to find chemical probes of this pathway. The assay used an ubiquitin-GFP construct expressed in U2OS cells (BioImage). Under basal conditions little GFP can be detected as it is degraded by the proteasome. However, treatment of the cells with a proteasome inhibitor such as MG-132 results in a rise in GFP levels that can be detected in as little as four hours. We used the Acumen-Explorer laser plate cytometer having a 488 nm laser as an excitation light source to detect the GFP. Compounds were screened in 1536-well plates using qHTS with a concentration-titration series range that varied from 46 uM to 2.9 nM.
NCGC Assay Protocol Summary:
Cells (U20S ps 2042) expressing ubiquitin (G76V-GFP) were maintained in DMEM with Glutamax-1 and high glucose, 10% FBS, 1% (v/v) penicillin-streptomycin, 0.5 mg/mL Geneticin (G418). The cells were seeded in 1536-well plates using a solenoid-based dispenser at 700 cells/5ul in DMEM medium with Glutamax-1 and high glucose containing 0.5% FBS, w/o phenol red, 25 mM HEPES. The plates were incubated at 37 °C/5% CO2 overnight. Then 23 nl of MG-132 in DMSO was added to the control wells at a final concentration of 10 uM. Next, 23 nL of library compounds in DMSO were added to the sample wells. The plates were incubated for 4 hrs at 37 °C/5% CO2. Following this incubation the plates were read on the Acumen using a cell object definition of 15 to 100 um in width and depth and a window of Total Intensity of between 77,200 and 2,720,000 FLU to enumerate GFP-expressing cells.
The %Activity was determined from the basal and MG-132 treated control wells. %Activity was determined by normalizing to the difference in signal between basal cells (0% Activity) and cells incubated with 10 uM of the proteasome inhibitor MG-132 (100% Activity). Concentration-response curves were fitted to the signals arising from the GFP fluorescence.
Assay Protocol Summary Table
Sequence Parameter Value Description
2. Time O/N 37C incubation
4. Compound 23 nL Libraries (46 uM to 2.9 nM)
5. Time 4 hr 37C incubation
6. Detector Acumen Total Intensity, GFP fluorescence (488 ex/515 em)
Keywords: NIH Roadmap, MLSCN, MLI, MLSMR, BioImage, proteasome, ubiquitin-GFP, qHTS, NCGC

Activation (GFP accumulation), inactive:
Cc1cc(=O)n2nc(N3CCCC(C(=O)N4CCN(C)CC4)C3)sc2n1 (stereo not drawn)
CN(C)C(=O)/N=N\C(=O)N(C)C
CCCC(CCC(=O)OC)(C(=O)OCC)c1csc(N)n1 (stereo not drawn)
O=C(CSC1=NCCS1)Nc1nc(-c2ccccc2)cs1
COc1ccc(OC)c(C(=O)CSc2nnc(-c3cccs3)o2)c1
Cc1ccc2cccc(O)c2[n+]1[O-]
COc1ccc(OC)c(NC(=O)CSc2nc3cccnc3n2C)c1
CCCCC(=O)Nc1ccc(C(=O)NCCCn2ccnc2)cc1
CN1[C@H]2CC(OC(=O)[C@@H](CO)c3ccccc3)C[C@H]1[C@H]1O[C@H]12 (stereo partly drawn)
Nc1ccc2c3c(cccc13)C(=O)NC2=O
Cc1ccc(Cn2ccc(NC(=O)C3C4CCC(C4)C3C(=O)O)n2)cc1 (stereo not drawn)
Cc1cccc(N2CCN(Cc3c(C)n(C)n(-c4ccccc4)c3=O)CC2)c1C -18.2% [at 9.17 µM]
Cc1onc(-c2ccccc2Cl)c1C(=O)NCCn1ccc2ccccc21
CCOC(=O)c1cc(-c2ccc(Cl)s2)nc2c1c(C)nn2C
COc1nc(NCc2ccc(Cl)cc2)nc(OC)n1 -9.93% [at 9.17 µM]
COc1ccc(-c2cc(C(F)(F)F)nc(SCCC(=O)NCc3ccco3)n2)cc1
COC(=O)C(C)Sc1ccc2nnc(-c3cccc(F)c3)n2n1 (stereo not drawn)
CCNc1ncc2nc(CCc3ccccc3)c(=O)n(-c3ccc(OC)cc3)c2n1
Cc1nnc(C)n1/N=C/c1ccc(C(C)C)cc1
O=C(CN1CCN(C2CCCCC2)CC1)Nc1ccccc1N1CCCCC1
CS(=O)(=O)N1CCC2(CCN(c3ccncc3)CC2)CC1
COc1ccccc1NC(=O)CSc1nnc(Cc2cccn2C)n1-c1ccc(F)cc1
CNC(=O)CN1C(=O)c2ccccc2S1(=O)=O
Oc1c(CN2CCOCC2)ccc(CN2CCOCC2)c1O -4.99% [at 9.17 µM]
Cc1cc(C)c2nc3c(c([C@H](O)[C@@H]4CCCCN4)c2c1)CC/C3=C/c1ccc(Cl)cc1 1.75% [at 9.17 µM]
O=C(Nc1c[nH]c(=O)[nH]c1=O)Oc1ccccc1 7.84% [at 9.17 µM]
CC(=O)Nc1nc(C)c(Cc2ccccc2)c(=O)[nH]1
O=C(NC(c1ccccc1)c1ccccc1)N1CCN(CCO)CC1
O=C(c1cnccn1)N1CCC2(CCN(Cc3cc(C(F)(F)F)cc(C(F)(F)F)c3)CC2)CC1
CC1(C)NC(=O)N(CCOc2cccc(Oc3ccccc3)c2)C1=O
Cc1ccccc1NC(=O)c1cnn(-c2ccccc2)c1NC(=O)c1ccco1
c1ccc(CSCCc2ccncc2)cc1 0.403% [at 9.17 µM]
CCOC(=O)c1cc2cc(C)ccc2[nH]1
Cn1c(=O)cc(OCCCC(=O)N2CCN(c3ccccn3)CC2)c2ccccc21
COc1ccccc1-n1c(CNC(=O)c2ccccc2)nnc1SCC(=O)Nc1nnc(C)s1
COc1ccccc1-c1nc(NCCNC(C)=O)c2ccccc2n1
CCc1ccc(-c2nnn(Cc3nc4ccccc4s3)n2)cc1
CC(=O)OCC(=O)[C@@]1(O)CC[C@@H]2[C@H]3CCC4=CC(=O)C=C[C@]4(C)[C@]3(F)[C@@H](O)C[C@@]21C
CCC(=O)N1c2ccc(S(=O)(=O)CCC(=O)N3CCN(c4ccccc4)CC3)cc2CC1C (stereo not drawn)
CN(C)c1nc2n(c(=O)n1)CCO2
c1ccc(CCN2CCN=C2Cc2ccccc2)cc1 -3.08% [at 9.17 µM]
COc1ccccc1N1CCN(C(=O)c2cc(-c3ccc(Cl)c(Cl)c3)on2)CC1
Cc1nc(NC(=O)CCC(=O)O)sc1C(=O)N(C)C
CN1CCN(CCCNC(=O)c2cc3c(=O)oc4ccccc4c3s2)CC1
COc1ccc(CC(=O)Nc2nc3n(n2)C(c2ccccc2)CC(=O)N3)cc1OC (stereo not drawn)
COc1c(C)c2c(c(O)c1C/C=C(\C)CCC(=O)O)C(=O)OC2
CN(C)CCSS(=O)(=O)O 9.1% [at 9.17 µM]
CCCn1c(C)nc2c(NCCCCN(CC)CC)nc(C)nc21
CCOC(=O)N1CCN(C(=O)Cc2ccc(-n3c(=S)[nH]c4ccccc4c3=O)cc2)CC1
CCN(CC)CCCCn1c(-c2ccccc2)nc2c(N3CCOCC3)nc(C)nc21
CCN(Cc1ccncc1)C(=O)c1cccc(S(=O)(=O)N2CCOCC2)c1
CN(C)CC/C=C1\c2ccccc2CSc2ccccc21
CC[C@@H]1Cc2cc(O)ccc2C2=C1c1ccc(O)cc1C[C@H]2CC
COc1ccc(C(=O)n2nc(-c3ccc(C)cc3)nc2N)cc1OC
O=C(C1CCC1)N1CCc2cc(S(=O)(=O)NCc3cccnc3)ccc21
CC(C)CNC(=O)c1cc(-c2ccc(Br)cc2)on1
CCn1c(CNC(=O)c2ccc(OC)c(OC)c2)nnc1SCC(=O)Nc1ccccc1
COCCNC(=O)c1snc2ccc(Cl)cc12
O=C(c1cc(C(F)(F)F)cc(C(F)(F)F)c1)N1CCC[C@@]2(CCN(c3ccccn3)C2)C1
COc1ccc(CCNC(=O)CSc2nc(C)nc3c2oc2ccccc23)cc1OC
Cc1nnc(SCC(=O)NCc2ccccc2)s1
COc1ccc2nccc(C(=O)O)c2c1
COC(=O)c1cc(NC(=O)CN2CCC(C(N)=O)(N3CCCCC3)CC2)cc(C(=O)OC)c1
COc1ccc(N(Cc2cc3cc(OC)ccc3[nH]c2=O)S(C)(=O)=O)cc1
O=C(CN1CCOCC1)N1CCCc2c1c(=O)oc1ccc(OCc3ccccc3)cc21
O=C(O)/C(=C/c1c(C(=O)O)[nH]c2cc(Cl)cc(Cl)c12)c1ccccc1
CCCn1c(-c2ccc(F)cc2)nc2c(NC3CCN(Cc4ccccc4)C3)nc(C)nc21 (stereo not drawn)
COc1ccc(N(CC(=O)NC(C)(C)C)C(=O)c2ccco2)cc1
CCOC(=O)c1cnc2sccn2c1=O
COC(=O)Cn1c(=NC(=O)CSCC(=O)Nc2cc(C)on2)sc2ccccc21
Cc1ccc(C)c2[nH]c(=O)c(CCNC(=O)CC(C)C)cc12
COc1cccc(Cn2c(=O)c(C)nc3cnc(Oc4ccccc4)nc32)c1
O=c1c(-c2ccc(F)cc2)nc2cnc(N3CCNCC3)nc2n1Cc1cccs1
Cc1ccc(SCc2cc(=O)[nH]c(N3CCCCC3)n2)cc1
CC(=O)Oc1ccc(C(=O)Nc2nccs2)cc1
CCn1c(=O)cc(SCC(=O)NCc2ccc3c(c2)OCO3)c2ccccc21
Oc1cc2c(cc1O)CN(C(=S)NCCc1ccc(Cl)cc1)CCC2
Cc1ccc(-c2c3c(=O)n(C)c(=O)n(C)c3cn2-c2ccccc2O)cc1
CCCCn1nnnc1NCc1cc(OC)c(OC)c(OC)c1
CC(N)=NCc1cccc(CN)c1
CN1C(=O)C[C@H](c2ccccc2)C1=O
Nc1nc2c(ncn2[C@H]2CC[C@@H](CO)O2)c(=O)n1C(=O)c1ccccc1 -2.15% [at 9.17 µM]
Cc1ccc(-n2ncc3c2ncn2nc(-c4ccco4)nc32)c(C)c1
CCCCC(=O)Nc1cc(C)c2c(=O)oc3ccccc3c2n1
Cc1ccc(NC(=O)NCC(c2cccnc2)N2CCOCC2)cc1 (stereo not drawn)
COc1cc(C2C(C#N)=C(C)NC3=C2C(=O)CC(C)(C)C3)ccc1O (stereo not drawn)
COc1ccc(N2C(=O)c3cccc4cccc(c34)C2=O)nn1
O=C(Nc1nsc(-c2ccccc2)n1)c1ccncc1
C[N+](C)(C)CCCCCNCC12CC3CC(CC(C3)C1)C2
CN(C)c1ccnc2sc3c(=O)n(Cc4ccccc4)cnc3c12
O=C(O)CN(Cc1ccco1)S(=O)(=O)c1ccccc1
CCOCCCNS(=O)(=O)Cc1ccccc1
O=C(O)[C@H](CCc1ccccn1)c1ccccc1 -6.91% [at 9.17 µM]
